High-throughput results as filed in PubChem BioAssay.
Only some compounds are listed: those with a hit (about 21% of all), similar ones and a draw of the others.
Pf growth 96h – P. falciparum growth inhibition at 96 hours | actives 6.9% (n = 320,000) | Potency, µM (top dose mostly 28.7 µM), inactives show at the highest dose activity change, negative = inhibition, most hits filed as inhibitors | P. falciparum luciferase reporter growth, 96 h; further: potency means the concentration at half of the fitted maximal effect; on the % scale 0 is the no-effect control and ±100 the full control effect
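Two-generation exposure (96 h) targets delayed-death phenotype. Reporter parasites carrying integrated firefly luciferase, in red cells at 2% hematocrit and 0.05% parasitemia final, kept at 37 C, 5% CO2; luminescence loss indicates inhibition.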
Sm TGR inh – S. mansoni TGR enzyme inhibition | Q962Y6 | Potency, µM (highest dose often 114 µM), for inactives: at the top dose activity change, negative = inhibition, actives largely listed as inhibitors | purified TGR, DTNB reduction, TNB absorbance 405 nm | actives 3% (n = 360,000) | AID 485364; further: potency means the concentration at half of the fitted maximal effect; on the % scale 0 is the no-effect control and ±100 the full control effect; nearly all actives have a fitted effect of over 60% in size
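First, TGR (20 nM dispensed) and NADPH were mixed with compound. Second, a 15 min room-temperature incubation followed. Third, further NADPH and then DTNB were added to start the reaction. Finally, TNB absorbance was monitored kinetically.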
NS1 inh – influenza NS1 inhibition; actives 0.4% (n = 270,000); Potency, µM (top dose mostly 46.1 µM), inactives show top-dose activity, positive = more growth; calls by dose curve; further: potency means the concentration at half of the fitted maximal effect; actives are rising curves; nearly all actives have a fitted effect of over 50% in size
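Recovery from NS1-induced slow growth read by OD600 in budding yeast switched to galactose assay medium (pH 6.0, -URA) at 1:100 dilution. Compound 23 nl per well; the matching strain lacking NS1 serves as control.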
Pf growth 48h – P. falciparum growth inhibition at 48 hours (one generation); Potency, µM (top dose mostly 28.7 µM), inactives show at the highest dose activity change, negative = inhibition, most hits filed as inhibitors; actives 5.9% (n = 310,000); P. falciparum luciferase growth in erythrocytes, 48 h; further: potency means the concentration at half of the fitted maximal effect; on the % scale 0 is the no-effect control and ±100 the full control effect
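In quantitative HTS format, infected erythrocytes bearing luciferase-reporter parasites were treated for a single generation at 37 C. Luminescence after adding detection reagent served as the growth measure.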
Shiga toxin inh – Shiga toxin inhibition; Vero cells, Shiga toxin protein synthesis inhibition reporter; inhibition, % at 38.7 µM; actives 9.2% (n = 290,000); in the data active means inhibition mostly above about 28%, no sharp cut-off; inactive means mostly below about 43%; further: 0% is about no effect
Cycloheximide cs – counter-screen for Shiga toxin inhibitors: cycloheximide protein synthesis inhibition. cell reporter, cycloheximide protein synthesis inhibition counterscreen. max response, %. actives 12% (n = 300,000). AID 2314; in the data active means max response mostly above about 13%, no sharp cut-off; inactive means mostly below about 14%; further: read at 38.3 µM for the half of the compounds with a filed dose; 0% is about no effect
Starred values were filed as active, the others as inactive; ? = inconclusive; / = no result shown; [ ] = remark or other dose. Unless noted, the call rests on the fitted dose curve; in most records, active means well fitted curve in the direction sought with a large enough effect; inconclusive means small, poorly fitted or top-dose-only effect, or another doubt; inactive means no such curve, though single readings can be large; an effect the other way counts as inactive or inconclusive.

SMILES	Pf growth 96h	Sm TGR inh	NS1 inh	Pf growth 48h	Shiga toxin inh	Cycloheximide cs
O=C(O)c1cccc(N=NN2CCOCC2)c1	-12.3%	1.4%[57.1 µM]	3.2%	6.7%	38.6	18.0*
CCc1ccc(CN2CCC(n3nccc3NC(=O)C3CCCC3)CC2)cc1	?	-0.7%	5.8%	15.0%	-16.3	-2.1
O=C(NC1CCCCCC1)c1cc2c(=O)n3ccccc3nc2s1	?	0.3%	-7.7%	26.0%	74.8*	29.0*
Fc1ccccc1Nc1nc(-c2ccncc2)nc2ccccc12	?	-13.5%	1.7%	?	-10.5	-1.6
O=C(NCC1CCCCC1)C12CN(Cc3ccccc3)CC1C(c1cccc([N+](=O)[O-])c1)=NO2 (stereo unspecified)	?	-3.1%	23.4%	1.65µM*	14.2	-0.9
CCCc1cc(=O)[nH]c(SCC(=O)Nc2cc(C)on2)n1	?	1.8%	/	16.9%	18.9	1.2
CC(=O)N(CCC1(c2ccc(C)cc2)CCOC(C(C)C)C1)Cc1ccco1 (stereo unspecified)	4.15µM*	-32.5%	-0.4%	5.86µM*	20.6	6.9
CC(C)(C)c1cc(NCCCn2ccnc2)n2ncc(-c3ccc(Cl)cc3)c2n1	?	-5.2%	-39.4%	?	86.6*	58.2*
O=C(NCc1cccnc1)/C(=C\c1ccc(-c2cccc(Cl)c2)o1)S(=O)(=O)c1ccccc1	?	17.8µM*	-14.1%	9.28µM*	-13.9	-13.0
COc1cccc(CNC(=O)CSc2nc3c(oc4ccccc43)c(=O)n2CC2CCCO2)c1 (stereo unspecified)	15.5%	3.2%	/	-29.0%	/	/
COc1ccc(-c2cc(-c3cc(OC)ccc3O)[nH]n2)cc1	/	-0.1%	-142.5%	/	97.4*	45.1*
COc1ccccc1/C=N/Nc1cc(C)nc2ccc(C)cc12	?	?	-22.5%	-41.4%	/	26.1*
CCOc1ccc(C[C@H]2NC(=O)CCSSC[C@@H](C(=O)N3CCC[C@H]3C(=O)N[C@@H](CCCN)C(=O)NCC(N)=O)NC(=O)[C@H](CC(N)=O)NC(=O)[C@H]([C@@H](C)O)NC(=O)[C@H]([C@@H](C)CC)NC2=O)cc1	/	/	/	/	18.5	-10.2
Cc1cc(C)c2c(N)c(C(=O)NC3CC3)sc2n1	?	4.3%	-25.5%	38.3%	15.2	12.8
O=C1C=C(c2cc(F)ccc2F)C[C@@H](c2ccc(Cl)cc2)C1	?	2.3%	/	3.7µM*	/	/
CC(=O)c1ccc(NC(=S)N2CCCC2)cc1	?	9.2%	3.6%	41.8%	29.9	17.5*
COc1ccccc1N=C1SC(C(=O)Nc2ccccc2OC)CC(=O)N1C (stereo unspecified)	/	-3.9%	/	/	/	/
NC(=O)c1nsc(C(=O)N(c2ccccc2)C(C(=O)NC2CCCCC2)c2ccc(O)cc2)c1N (stereo unspecified)	10.4µM*	?	-2.1%	?	-2.8	-2.4
Cc1c(/C=N\NC(=O)c2c[nH]c3ccccc23)cnn1C	14.0%[5.75 µM]	2.2%	/	-10.8%	46.3*	15.4*
COCCOC(=O)c1[nH]c2c(c1C)C(=O)CC(c1cc(OC)c(OC)c(OC)c1)C2 (stereo unspecified)	9.28µM*	-1.4%	-5.9%	5.22µM*	32.9	-2.0
O=C1NC(Cc2ccccc2)c2nc3ccccc3c(=O)n2-c2ccc(Cl)cc21 (stereo unspecified)	49.0%	4.4%	/	-8.5%	/	/
CCCn1c(=O)c2c(nc3n2CCCN3CCc2ccc(OC)c(OC)c2)n(C)c1=O	?	-0.8%	-4.5%	?	-19.1	0.7
Cc1cccc(C2c3[nH]c4ccccc4c3CCN2C(=O)c2nn(C)c(=O)c3ccccc23)n1 (stereo unspecified)	8.28µM*	-6.7%	11.4%	?	-3.8	-1.5
CN(C)Cc1cc(C(C)(C)C)cc(CNC2CCCCC2)c1O	/	/	-5.3%	/	/	/
COc1ccc2nc3oc(C(=O)N4CCCCC4)cc3cc2c1	?	1.1%	-44.6%	51.9%	75.5*	30.3*
SMILES	Pf growth 96h	Sm TGR inh	NS1 inh	Pf growth 48h	Shiga toxin inh	Cycloheximide cs
Cc1ccc2c(c1)[nH]c1c(N3CCN(Cc4ccc5c(c4)OCO5)CC3)ncnc12	/	-0.7%	-69.2%	2.94µM*	-18.1	-3.0
COc1ccc(CCNC(=O)Cc2ccc(NC3=NC4CS(=O)(=O)CC4S3)cc2)c(OC)c1 (stereo unspecified)	?	-15.4%	-7.9%	2.6%	-6.4	1.0
CCOC(=O)c1oc2ccc(Br)cc2c1CSc1nnc(C)s1	16.8%	-20.0%	-9.8%	4.0%	-15.0	-3.9
O=C(CSc1nc2ccccc2c(=O)n1CC1CCCO1)NCC1CCCO1 (stereo unspecified)	5.22µM*	12.2%	1.8%	-12.2%	-25.6	-2.6
CC(C)C[C@H](NC(=O)c1[nH]cnc1C(=O)N[C@@H](C)C(=O)OC(C)(C)C)C(=O)OCc1ccccc1	?	4.6%	-7.8%	?	7.2	-3.0
O=C(COC(=O)c1cccc([N+](=O)[O-])c1)c1ccc2c(c1)OCO2	53.5%	-1.9%	/	100.1%	/	/
Cc1ccc(C)c(Nc2cc(C)nc3ncnn23)c1	?	1.0%	6.8%	99.7%	/	-2.5
Cc1ccc(C)c(S(=O)(=O)c2nnn3c2nc(N2CCCC2)c2sccc23)c1	/	-0.2%	/	/	/	/
CCOC(=O)c1c(C)[nH]c(C)c1S(=O)(=O)N(C)CC(=O)N(C)Cc1ccccc1	?	2.5%	6.2%	-22.8%	-3.2	5.3
CCCCc1nc2cc(C(=O)N3CCCC(COC)C3)ccc2o1 (stereo unspecified)	?	1.5%	-26.3%	40.5%	73.4*	62.6*
COc1ccc(/C=C2/N=C(SC)NC2=O)cc1OC	12.1%	6.1%	-5.1%	3.2%	13.0	15.7*
COc1ccccc1NC(=O)c1ccc(CSc2ncccn2)cc1	?	15.6%	-5.0%	9.3%	54.7*	13.6*
CCOC(=O)c1ccccc1NC(=O)c1sc2ncn(Cc3cccc(F)c3)c(=O)c2c1C	/	11.8%	/	/	/	/
CC1Cc2ccccc2N1C(=O)CSc1nncs1 (stereo unspecified)	?	-3.6%	/	-27.5%	/	/
CCc1nc(SCc2ccccc2C#N)n[nH]1	9.28µM*	-8.9%	2.3%	-11.9%	2.3	-2.0
CN(CC(=O)O)S(=O)(=O)c1ccc2c(c1)NC(=O)CC(=O)N2	8.0%	-32.3%	/	22.1%	13.7	4.6
COc1cccc(CNC(=O)Cn2cc3c(n2)-c2c(oc(C(=O)N4CCCC4)c2C)CC3)c1OC	/	-8.4%	/	/	/	/
